Data published in PubChem BioAssay AID1117361 (Southern Research Institute, 2015).
Among all 3,600 compounds or so, about 900 (25%) were called active. Only a sample is shown. Results with a measured potency or affinity are listed apart. Values without a mark were called inactive. No rule for the calls is given here.

Each molecule was assayed against Protein Tat (Human immunodeficiency virus type 1 group M subtype B (isolate HXB2)) (UniProt P04608) (assay: HIV-1 Tat–TAR interaction blockers – biochemical, fluorescence polarization, FAM-labeled TAR RNA, counter-screen for Vif-APOBEC3G degradation inhibitor project, dose response (AID 1117361)). Conditions: Tat-TAR RNA binding; series mostly up to 100 µM; inhibition: at the top concentration.

| Compound | outcome | inhibition [%] |
| --- | --- | --- |
| CCN(CC)S(=O)(=O)N1CCC(C(=O)NCC2COc3ccccc3O2)CC1 (stereo not drawn) | inactive | – |
| N/C(=N\OC(=O)COc1ccc([N+](=O)[O-])cc1)c1cccnc1 | inactive | – |
| O=C(NCc1cccc(F)c1)C1CCN(S(=O)(=O)Cc2ccccc2)CC1 | inactive | – |
| O=C(CSc1nnc(Cc2ccc(Cl)cc2)o1)Nc1ccccc1 | inactive | – |
| CC1CCCC(NC(=O)Cn2cc3c(n2)CCCCC3)C1C (stereo not drawn) | inactive | – |
| COCCn1cc(C(=O)NCc2cccs2)c2c3ccccc3n(C)c2c1=O | – | 12.8 |
| Cc1ccc2c(c1)N=C(c1ccc(Cl)cc1)CO2 | – | 11.6 |
| COc1ccc(NC(=O)Nc2cccs2)cc1OC | – | 10.9 |
| CCOC(=O)C1CCCN(C(=O)c2ccc3c(c2)OCO3)C1 (stereo not drawn) | inactive | – |
| CCOC(=O)C1CCCN(c2c(NCCN(CC)c3ccccc3)c(=O)c2=O)C1 (stereo not drawn) | – | 1.35 |
| COc1cc(C(=O)Oc2cccc(Nc3ncnc4ccccc34)c2)cc(OC)c1OC | – | 3.41 |
| COc1ccc2c(c1)C1CC(C)(NC(=O)C1C(=O)c1ccccc1)O2 (stereo not drawn) | – | 2.03 |
| COc1cc(/C=N/N=C2/NC(=O)C(c3ccccc3)S2)ccc1O (stereo not drawn) | inactive | – |
| COc1ccc(/C=N/N=C2/NC(=O)C(c3ccccc3)S2)c(OC)c1 (stereo not drawn) | – | 5.41 |
| Cc1[nH]c2ccccc2c1C(=O)CN1C(=O)NC(C)(c2ccc(Cl)cc2Cl)C1=O (stereo not drawn) | – | 3.41 |
| CCN(CC(=O)NCc1cccs1)C(=O)c1ccc([N+](=O)[O-])o1 | inactive | – |
| COc1ccc(OC)c(NC(=O)COC(=O)c2ccc(OC)c(S(=O)(=O)N3CCOCC3)c2)c1 | – | 0.82 |
| Cc1cc(C)n2nc(C(=O)OCC(=O)N(C)CC(=O)Nc3ccc(F)cc3)nc2n1 | – | 10.7 |
| COc1cccc(NC(=O)CN(C)C(=O)CCCc2nc3ccccc3s2)c1 | – | 1 |
| COc1ccc(-c2cc(C(=O)N(C)CC(=O)Nc3ccccc3Br)c3ccccc3n2)cc1OC | inactive | – |
| COc1ccc(C(=O)Nc2cccnc2)cc1S(=O)(=O)N1CCOCC1 | – | 6.76 |
| CN(CC(=O)Nc1cccc(F)c1)C(=O)c1cc(-c2ccco2)nc2ccccc12 | – | 16.4 |
| CC(=NC1CCCC1)c1c(C)[nH]n(-c2nc3ccccc3s2)c1=O | inactive | – |

| Compound | outcome | inhibition [%] |
| --- | --- | --- |
| c1ccc(-c2cc(-c3nnc4n3N=C(c3ccc5ccccc5c3)CS4)[nH]n2)cc1 | – | 2.03 |
| O=[N+]([O-])c1cccc(/C(=N/N=C/c2ccccc2Br)C23CN4CN(CN(C4)C2)C3)c1 | inactive [at 50 µM] | – |
| COC(=O)c1c(NC(=O)COC(=O)c2ccc(NC(=O)CC#N)cc2)sc2c1CCCCC2 | – | 4.95 |
| O=C(CSc1nc2cc([N+](=O)[O-])ccc2n1-c1ccccc1)NCc1ccc2c(c1)OCO2 | inactive | – |
| CCCc1ccc(-c2csc(NC(=O)Cc3cccs3)n2)cc1 | inactive | – |
| COC(=O)C1=C(N)Oc2cc(C)n(Cc3cccnc3)c(=O)c2C1c1cccc(OC)c1OC (stereo not drawn) | – | 5.41 |
| O=C(OCN1C(=O)c2ccccc2C1=O)C1CCCCC1 | – | 8.87 |
| COc1cc(-c2n[nH]c(=O)o2)cc(OC)c1OC | – | 2.73 |
| COC(=O)/C(=C\Nc1ccccc1)NC(=O)c1ccc(Cl)cc1Cl | – | 0.68 |
| CCOc1ccc2nc(NC(=O)CN3CCN(c4ccccn4)CC3)sc2c1 | – | 4.77 |
| CC1=C(C(=O)OC2CCCCC2)C(c2ccc(C)o2)C2=C(CCCC2=O)N1 (stereo not drawn) | – | 0.68 |
| CCOc1ccc(N(C(C)C(=O)NC2CCCCCC2)S(C)(=O)=O)cc1 (stereo not drawn) | – | 2.73 |
| CC(NC(=O)/C(C#N)=C/c1cn[nH]c1-c1ccccc1)c1ccccc1 (stereo not drawn) | inactive | – |
| CCCC[C@@H]1CNC(=S)N1CCc1cccc2ccccc12 | inactive | – |
| Cc1nn(Cc2ccc(F)cc2)c(C)c1NC(=O)c1noc2c1CCc1ccccc1-2 | – | 0.68 |
| N=c1ccn(Cc2ccc(Cl)cc2)cc1 | – | 4.73 |
| C=CCc1c(C)nc(C)nc1N/N=C/c1ccc(F)cc1 | – | 1.36 |
| COCCNC(=S)c1ccc(OC)cc1 | – | 6.08 |
| CCN(CC)S(=O)(=O)c1ccc(C(=O)NCc2n[nH]c(=S)n2-c2ccccc2OC)cc1 | inactive | – |
| Cc1ccc(N=Cc2nc(-c3ccco3)oc2O)cc1 | – | 10.1 |
| Clc1ccc2nc3ccccn3c2c1 | inactive | – |
| O=C(NC1CCCCC1)n1c(=O)oc2cc(S(=O)(=O)N3CCCCC3)ccc21 | – | 3.38 |
| CC(C)Cn1c(N)c(C(=O)NCc2cccs2)c2nc3ccccc3nc21 | inactive | – |

| Compound | outcome | inhibition [%] |
| --- | --- | --- |
| COC(=O)c1ccc(-n2nnnc2SCC(=O)Nc2cc(OC)ccc2OC)cc1 | – | 9.55 |
| CCOC(=O)N1CCC(N2Cc3cccc(C(=O)Nc4cc(F)ccc4F)c3C2=O)CC1 | – | 4.73 |
| CC1(C)CC(=O)C=C(Nc2ccccc2NC(=O)c2cnccn2)C1 | – | 19.6 |
| CCC(C)NS(=O)(=O)c1ccc(NS(=O)(=O)c2ccc(F)cc2)cc1 (stereo not drawn) | inactive | – |
| O=C(CCc1c[nH]c2ccccc12)N1CCN(c2ccc(O)cc2)CC1 | inactive | – |
| CC(C)CN1C(=O)c2ccc(C(=O)Nc3ccc(O)cc3C(=O)O)cc2C1=O | inactive | – |
| COC(=O)c1c(NC(=O)CC2NCCNC2=O)sc2c1CCCC2 (stereo not drawn) | inactive | – |
| Cc1nn(CC(=O)Nc2ccccn2)c(C)c1Br | inactive | – |
| CCOCCCNC(=O)C1CCN(S(=O)(=O)CC)CC1 | – | 3.67 |
| CCOC(=O)C(C)N1C(=O)S/C(=C\c2ccc(-c3ccccc3C(=O)O)o2)C1=O (stereo not drawn) | – | 28.4 |
| COc1cc(C(=O)Nc2cccc(-c3nc4ncccc4o3)c2C)cc(OC)c1OC | – | 4.73 |
| CCC1(C(N)=O)CC2C=CC1C2 (stereo not drawn) | inactive | – |
| CCOC(=O)C(C)Sc1nnc2n1C(C)(C)Cc1ccccc1-2 (stereo not drawn) | – | 0.68 |
| O=S1(=O)CCC(N2CCOCC2)C1 (stereo not drawn) | – | 2.7 |
| CCOC(=O)/C=C1\SC(C)C(=O)N1CC(=O)N(CCC#N)c1ccccc1 (stereo not drawn) | inactive | – |
| COc1ccc(C2=NO[C@@H]3C(=O)N(c4ccc(C)cc4C)C(=O)[C@H]23)cc1OC | – | 12.3 |
| COc1ccc(OC)c(-n2cnnn2)c1 | – | 7.43 |
| CC(C)(C)NC(=O)C1N(c2cccnc2)C(=O)C2C(C(=O)Nc3ccccc3F)C3(C)C=CC21O3 (stereo not drawn) | – | 16.2 |
| COc1ccc(OC)c(NC(=O)CSc2nnc(C)n2Cc2ccccc2)c1 | inactive | – |
| Cc1cc(SCC(=O)NCCCN2CCCC2=O)nc2ccccc12 | inactive | – |
| O=C(NCCN1CCOCC1)c1cc(-c2ccc(Br)cc2)on1 | – | 0.68 |
| CCc1nc(SCC(=O)Nc2ccc(C(=O)O)cc2)n[nH]1 | – | 0.68 |
